Screens: PubChem BioAssay, National Center for Advancing Translational Sciences (NCATS)
Tau fluor cs = Counterscreen qHTS for Inhibitors of Tau Fibril Formation, Fluorescence Polarization | tau K18 P301L Alexa594 fluorescence, heparin fibrillization | Potency, µM (series often up to 57.7 µM) | 280,000 compounds, 0.93% hits | AID 1463, 2008; also: nearly all actives have a fitted effect of over 55% in size
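Human K18 P301L tau (15 uM unlabeled plus 0.24 uM Alexa 594-labeled, final) in 100 mM sodium acetate pH 7 was mixed with compound and 20 uM heparin and incubated 6 hr at 37 C.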
Tau fibril FP = qHTS for Inhibitors of Tau Fibril Formation, Fluorescence Polarization | Microtubule-associated protein tau (Homo sapiens), P10636 | K18 P301L tau heparin fibrillization, Alexa594 FP, 6 h | Potency, µM (titrated, usually from 57.7 µM), hits mostly inhibitors | 280,000 compounds, 0.39% hits | AID 1468, 2008; also: nearly all actives have a fitted effect of over 55% in size
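Read-out: fluorescence polarization of Alexa 594-labeled tau (0.24 uM), 555 nm excitation, 632 nm emission. Mixtures held 15 uM unlabeled K18 P301L, compound and 20 uM heparin, pH 7 acetate buffer, incubated 6 hr at 37 C.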
TRb-SRC2 inh = qHTS for Inhibitors of the Interaction of Thyroid Hormone Receptor and Steroid Receptor Coregulator 2 | AID 1469, 2008 | 280,000 compounds, 0.065% hits | Potency, µM (series often up to 106 µM), actives largely listed as inhibitors | TRbeta-SRC2 peptide binding, fluorescence polarization; receptor liganded with 1 µM T3; also: nearly all actives have a fitted effect of over 50% in size
Target sequence (P10828 whole entry, looked up): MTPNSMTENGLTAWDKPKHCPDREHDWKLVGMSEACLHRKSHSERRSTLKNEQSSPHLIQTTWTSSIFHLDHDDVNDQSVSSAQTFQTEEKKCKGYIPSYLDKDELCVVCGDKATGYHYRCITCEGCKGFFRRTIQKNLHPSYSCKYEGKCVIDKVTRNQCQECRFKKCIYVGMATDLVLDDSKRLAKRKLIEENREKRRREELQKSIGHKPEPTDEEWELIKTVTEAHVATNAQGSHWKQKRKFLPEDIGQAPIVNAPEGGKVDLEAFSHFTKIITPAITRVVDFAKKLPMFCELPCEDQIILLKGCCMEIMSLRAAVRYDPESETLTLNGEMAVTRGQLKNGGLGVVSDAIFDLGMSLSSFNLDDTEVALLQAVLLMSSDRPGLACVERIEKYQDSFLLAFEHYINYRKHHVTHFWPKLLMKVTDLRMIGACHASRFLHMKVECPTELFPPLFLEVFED
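Decrease in fluorescence polarization of 20 nM Texas Red SRC2 coactivator peptide flagged inhibition of its binding to 0.6 uM TRb LBD; 1 uM T3 included, incubation 5 hr, ex 555/em 632 nm.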
TR SRC2 fluor cs = Total Fluorescence Counterscreen for Inhibitors of the Interaction of Thyroid Hormone Receptor and Steroid Receptor Coregulator 2; TRb/SRC2 Texas Red total fluorescence interference; Potency, µM (series often up to 106 µM); 280,000 compounds, 0.29% hits; AID 1479, 2009; active = well fitted curve in either direction with a large enough effect; inconclusive = small, poorly fitted or top-dose-only effect
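Human TRb ligand-binding domain at 0.6 uM with 20 nM Texas Red SRC2 peptide in Tris buffer containing 1 uM T3 and 5% DMSO, incubated with compound 5 h at ambient temperature. Total fluorescence (555/632 nm) calculated as parallel + 2 × perpendicular.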
Tau ThT inhib = qHTS for Inhibitors of Tau Fibril Formation, Thioflavin T Binding; AID 1460, 2008; 270,000 compounds, 2.1% hits; Microtubule-associated protein tau (Homo sapiens), P10636; Potency, µM (highest dose often 57.4 µM), hits mostly inhibitors; recombinant tau K18 P301L (four-repeat tau fragment), heparin-induced fibrillization, ThT fluorescence; also: nearly all actives have a fitted effect of over 55% in size
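In this qHTS, human K18 P301L tau is incubated with compound and heparin for 6 hr at 37 C, and Thioflavin T fluorescence then reports fibril load.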
Of the large screens only hits and unclear results are named; the others gave an inactive call; [ ] = another dose, or the depositor's remark. The list is not random: actives were taken first. Their share in the collection is about 3.1%. Unless noted, calls follow the shape of the dose curve; as a rule, active = well fitted curve in the direction sought with a large enough effect; inconclusive = small, poorly fitted or top-dose-only effect, or another doubt; inactive = no such curve, though single readings can be large; an effect the other way counts as inactive or inconclusive.

O=C(O)CC(O)CC(O)/C=C/c1c(C2CC2)nc2ccccc2c1-c1ccc(F)cc1 (stereo unspecified)	none (no result: Tau fluor cs, Tau fibril FP, Tau ThT inhib)
COc1ccc(OC)c(S(=O)(=O)Nc2ccc(O)c3ccccc23)c1	Tau fluor cs 28.2µM[quencher], Tau fibril FP inconclusive, Tau ThT inhib 25.1µM
O=C(O)CCCCCN1C(=O)/C(=C\c2cn(-c3ccccc3)nc2-c2cccs2)SC1=S	Tau ThT inhib 14.1µM
COc1ccc(/C=C2\SC(=S)NC2=O)cc1OS(=O)(=O)c1ccc(NC(C)=O)cc1	Tau ThT inhib 13µM
CC(=O)OC(C)(C)C1CC=C(C)CC1 (stereo unspecified)	none (no result: Tau fluor cs, Tau fibril FP, Tau ThT inhib)
CN1CCc2c(sc3c2C(=O)NC(c2ccccc2)N3)C1 (stereo unspecified)	Tau fibril FP inconclusive, Tau ThT inhib inconclusive
COc1ccc(/C(C)=N/NC(=O)c2cc(-c3cccnc3)nc3ccccc23)cc1	none
COc1ccc2[nH]c(C)c(CCNC(=S)Nc3cccc(C)c3)c2c1	Tau fluor cs 16µM[quencher], Tau ThT inhib inconclusive
O=C(NCCc1ccccc1)C(=O)NCC(c1cccnc1)N1CCN(c2ccccc2)CC1 (stereo unspecified)	TR SRC2 fluor cs inconclusive
CC(=O)c1ccc(NC(=O)Nc2sc3nc4n(c(=O)c3c2C)CCC(C)CC4)cc1 (stereo unspecified)	Tau fluor cs 13µM[quencher], Tau fibril FP inconclusive, Tau ThT inhib inconclusive
O=C1Nc2cc3c(cc2C1=O)sc1ccccc13	Tau fluor cs inconclusive, Tau ThT inhib 1.12µM
O=C(O)C(Oc1ccc(Cl)cc1)Oc1ccc(Cl)cc1	none (no result: Tau fluor cs, Tau fibril FP, Tau ThT inhib)
CCOC(=O)Cc1c(C)nc(SC)[nH]c1=O	none
COC(=O)c1c(NC(=O)CN2CCC3(O)CCCCC3C2c2ccccc2OC)sc(C)c1C (stereo unspecified)	none
Cc1cc(C)nc(NC(=S)Nc2cccc(Cl)c2Cl)c1	none
CCCc1nn2c(=O)cc(COC(=O)c3cccc(NC(=O)COc4ccccc4C)c3)nc2s1	Tau ThT inhib inconclusive
O=C(COc1cccc2cccnc12)N/N=C1\SCC(=O)N1CCc1ccccc1	Tau ThT inhib inconclusive
Cn1cnnc1SCC(=O)c1cc2ccccc2oc1=O	Tau fluor cs inconclusive, Tau fibril FP inconclusive, Tau ThT inhib 28µM
COc1cc(/C=N/NC(=O)/C(=C\c2ccc([N+](=O)[O-])cc2)NC(=O)c2ccccc2)cc(OC)c1O	Tau fluor cs inconclusive, Tau ThT inhib 28µM
CCN1C=C(Cc2ccc(F)cc2)C2=C(C1)C(c1ccc(F)cc1)C(C#N)=C(N)O2 (stereo unspecified)	Tau ThT inhib inconclusive
CCn1c(CSc2nnc(-c3ccncc3)n2C)nc2cc(C(=O)O)ccc21	TRb-SRC2 inh 39.8µM, TR SRC2 fluor cs 44.7µM[fluorescent]
Oc1ccc(/C=N/Nc2ccnc3cc(Cl)ccc23)cc1O	Tau fluor cs 16µM[quencher], Tau ThT inhib 10µM
O=C1NN(c2ccc(Cl)c(Cl)c2)C(=O)/C1=C/c1cccc(OC(=O)c2cccs2)c1	Tau fluor cs inconclusive, Tau fibril FP inconclusive, Tau ThT inhib 16µM
CCN(CC)c1ccc(/C=C2\SC(=O)N(C(C)C)C2=O)o1	Tau fluor cs inconclusive, Tau ThT inhib 25µM
CC1(C)OCC(CSC2=C(SCC3COC(C)(C)O3)C(=O)c3ncccc3C2=O)O1 (stereo unspecified)	Tau fluor cs inconclusive, Tau fibril FP 1.78µM, Tau ThT inhib 1µM
Cc1cccc(N2NC(=O)/C(=C/c3ccc(-c4ccc(Cl)c(C(=O)O)c4)o3)C2=O)c1	Tau fluor cs inconclusive, Tau fibril FP inconclusive, Tau ThT inhib 7.1µM
COc1cc(/C=C2/SC(=S)NC2=O)ccc1OS(=O)(=O)c1ccc(C)cc1	Tau fluor cs inconclusive, Tau ThT inhib 16µM
CC1(C)OC[C@@H]2O[C@@]3(C(=O)O)OC(C)(C)O[C@@H]3[C@@H]2O1	none (no result: Tau fluor cs, Tau fibril FP, Tau ThT inhib)
O=C(N/N=C/c1ccc(-c2cccc([N+](=O)[O-])c2)o1)c1cccs1	Tau ThT inhib inconclusive
COc1ccc(/C=C/C(=O)c2cc(O)ccc2O)cc1	Tau fluor cs 14µM[quencher], Tau fibril FP inconclusive, Tau ThT inhib 14µM
Nc1cc(-c2ccc(Br)cc2)[nH]n1	none
O=c1n(Cc2cc3c(cc2Cl)OCO3)c(=O)n2n1CC[C@H]1/C(=N\OCc3ccccc3)[C@H]3O[C@@H]3[C@@H](O)[C@@H]12	none
COc1ccc(NC(=O)Cn2c(=O)n(-c3ccc(C)cc3)c(=O)c3c2c2cc(C)ccc2n3C)cc1	none
OCCN(CCO)c1ccc(C(c2ccc(Cl)cc2)c2ccc(N(CCO)CCO)cc2Cl)c(Cl)c1	none
CC(=O)Nc1ccc(S(=O)(=O)N2CCc3nc(COc4ccccc4)c4c(c3C2)CO[C@@H](C)C4)cc1	none
